Results on 17 compounds are retold here after PubChem BioAssay.

Activity calls are given as the source filed them. The rule behind the calls is not given here.

Chain of Pantothenate synthetase (Mycobacterium tuberculosis (strain ATCC 25618 / H37Rv)) (P9WIL5 whole entry, looked up): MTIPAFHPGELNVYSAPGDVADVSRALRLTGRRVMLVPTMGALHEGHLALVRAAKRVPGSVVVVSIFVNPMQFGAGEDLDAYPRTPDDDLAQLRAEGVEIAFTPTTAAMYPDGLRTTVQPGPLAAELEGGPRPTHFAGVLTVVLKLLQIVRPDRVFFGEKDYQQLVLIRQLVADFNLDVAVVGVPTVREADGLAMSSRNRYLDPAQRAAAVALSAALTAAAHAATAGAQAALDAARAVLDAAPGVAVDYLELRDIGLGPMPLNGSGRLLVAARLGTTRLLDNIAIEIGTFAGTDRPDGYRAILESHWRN

This test has as its target Pantothenate synthetase (Mycobacterium tuberculosis (strain ATCC 25618 / H37Rv)) (UniProt P9WIL5). Put plainly: Recombinant Mtb pantothenate synthetase (PanC) inhibitors, coupled enzyme, confirmatory (AID 375).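 Note: 0% = full reaction with vehicle and 100% = no enzyme background.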 The note with it: coupled enzyme assay; at 10 µM, stronger effect = higher value.
On to `CC(C)CNc1oc(-c2ccc(F)cc2)nc1C#N`, for which the inhibition was 2% (inactive). `COCCSc1nnc(NC(=O)CSCc2ccccc2)s1`: the inhibition is 0% (inactive).

As to `CCOC(=O)c1ccc2nc(C)c3c(c2c1)OC(C)C3` (configuration not stated), the inhibition was 0% (inactive).

For the compound `CC(=O)N1CCN(c2ccc(S(=O)(=O)N3CCCCC3)cn2)CC1`, the inhibition is 0% (inactive).

Turning to `Cc1ccc(-n2c3c(cc(C(=O)NCCCN4CCOCC4)c2=O)C(=O)CC(C)(C)C3)cc1`, the inhibition is 0% (inactive).

On to `C=CCC(NCc1ccco1)c1ccc(OC)cc1OC` (configuration not stated), for which the inhibition is 3% (inactive). Under `O=C(Nc1nnc(N2CCCCCC2)s1)c1cc(-c2ccc(Br)cc2)on1` stands 12% (inactive); under `Cc1cc(C)cc(NC(=O)CN(C)S(=O)(=O)c2cnc[nH]2)c1`, 11% (inactive); under `c1ccc(-c2cn3c4c(sc3n2)CCCC4)cc1`, 3% (inactive). Consider `COc1ccc(-c2ccc(Nc3ccc(S(=O)(=O)N4CCCC4)cc3)nn2)cc1OC`, for which the inhibition was 11% (inactive). Turning to `COc1ccc(CSCCN)cc1Cl`, the inhibition is 0% (inactive). `Cc1cc(=O)[nH]c(=S)n1-c1ccccc1`: the inhibition is 17% (inactive). For `COc1ccc(OC)c(N2Cc3cc(C)c(C)cc3C2)c1`, the inhibition is 3% (inactive). For the compound `Cc1ccc(S(=O)(=O)N2CCN(C(=O)N3CCOCC3)C2c2ccc(N(C)C)cc2)cc1` (configuration not stated), the inhibition is 0% (inactive).

Regarding `COc1cc2nc(SCC(=O)NC3CC3)n(CCC3=CCCCC3)c(=O)c2cc1OC`, the inhibition was 1% (inactive).

As to `CCOc1cc(C(=O)N(C)Cc2cc3cc(OC)ccc3[nH]c2=O)cc(OCC)c1OCC`, the inhibition is 0% (inactive). On to `O=C(Nc1cc(C(F)(F)F)ccc1N1CCCC1)c1ccc2c(c1)OCO2`, for which the inhibition is 2% (inactive).
